Records with an inconclusive call do not appear. Entries that show only a call come without a potency. Active and inactive are the calls of the source. Calls follow the shape of the dose curve; as a rule, active = well fitted inhibition curve with a large enough effect; inconclusive = small, poorly fitted or top-dose-only effect; inactive = no such curve, though single readings can be large or run the other way.
Target: N-terminal Xaa-Pro-Lys N-methyltransferase 1 (Homo sapiens) (UniProt Q9BV86)
Sequence (Q9BV86 whole entry, looked up): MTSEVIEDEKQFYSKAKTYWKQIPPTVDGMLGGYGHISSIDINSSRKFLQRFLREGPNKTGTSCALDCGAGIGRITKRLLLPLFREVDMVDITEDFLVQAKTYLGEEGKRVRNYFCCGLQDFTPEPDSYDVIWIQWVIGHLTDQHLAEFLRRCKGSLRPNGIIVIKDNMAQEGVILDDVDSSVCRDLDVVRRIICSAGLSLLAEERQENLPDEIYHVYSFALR
Experiment: qHTS Assay for Inhibitors of N-terminal methyltransferase 1 (NTMT1): MTaseGlo Confirmatory Screen, Round 2
Conditions: NTMT1 enzyme, MTase-Glo SAH luminescence; series mostly up to 57.4 µM
Summary of the method: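 Luminescent MTase-Glo readout of SAH formed in 30 min at RT by 125 nM NTMT1, 100 µM SAM and 1 µM SPKRIA substrate, after ~15 min compound preincubation. Percent inhibition versus no-enzyme and DMSO controls was Hill-fitted.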
Potency is read from the fitted curve at half-maximal effect.

Q: How did the Potency turn out when `COc1cc(CNC(=O)CCCCCCC(C)C)ccc1O` was run?
A: inactive

Q: `C[C@H](Cc1ccc(O)c(O)c1)[C@@H](C)Cc1ccc(O)c(O)c1` was tested. Which Potency did it give?
A: 15.8 µM (active)

Q: With `O=C1NC(=O)C(=Cc2ccc(-c3ccc(F)cc3O)o2)S1` as the molecule, how does the Potency read?
A: 35.5 µM (active)

Q: How did the Potency turn out when `S=C(Nc1ccccc1)Nc1nccs1` was run?
A: inactive

Q: Which Potency does the source give for `O=C1c2c(O)ccc(O)c2C(=O)c2c(NCCNCCO)ccc(NCCNCCO)c21` here?
A: 31.6 µM (active)

Q: With `N=c1c[n+](N2CCOCC2)[n-]o1` as the molecule, how does the Potency read?
A: inactive

Q: `O=c1ccc2ccc(O)c(O)c2o1` was tested. Which Potency did it give?
A: inactive

Q: For `CN(C)c1ccc(/C=C2\C(=O)Nc3ccccc32)cc1`, which Potency is on record?
A: inactive

Q: For `CC1=C(\C=C/C(C)=C/C=C\C(C)=C\C(=O)O)C(C)(C)CCC1`, which Potency is on record?
A: inactive

Q: `O=c1[nH]c(=S)[nH]c(-c2ccccc2)c1Cc1c(O)ccc2ccccc12` was tested. Which Potency did it give?
A: inactive

Q: Which Potency does the source give for `CN1Cc2sccc2C(c2ccc(O)c(O)c2)C1` (stereo not drawn) here?
A: inactive

Q: For `CNC(=O)c1cnn(-c2nc(N)c3ncn([C@@H]4O[C@H](CO)[C@@H](O)[C@H]4O)c3n2)c1`, which Potency is on record?
A: inactive

Q: How did the Potency turn out when `CN(C)CCCN1c2ccccc2Sc2ccc(Cl)cc21` was run?
A: inactive

Q: With `Cn1ncc(S(=O)(=O)Cc2ccccc2)c(Br)c1=O` as the molecule, how does the Potency read?
A: inactive

Q: Which Potency does the source give for `CCN1C(=O)C=CC1=O` here?
A: inactive

Q: `COc1cc(/C=C(\C#N)C(=O)c2ccc(O)c(O)c2)cc(I)c1O` was tested. Which Potency did it give?
A: inactive

Q: Which Potency does the source give for `O=C(/C=C/c1ccc(O)cc1)c1ccc(O)cc1O` here?
A: inactive

Q: With `Oc1ccc(Cn2cc[nH]c2=S)cc1` as the molecule, how does the Potency read?
A: inactive

Q: For `CCN(CC)C(C)CN1c2ccccc2Sc2ccccc21` (stereo not drawn), which Potency is on record?
A: inactive

Q: For `C=CCN1CCc2cc(O)c(O)cc2[C@H](c2ccccc2)C1`, which Potency is on record?
A: inactive

Q: `COc1ccccc1N1CCN(CCN2C(=O)CC3(CCCC3)CC2=O)CC1` was tested. Which Potency did it give?
A: inactive

Q: Which Potency does the source give for `CC(=O)c1ccc2c(c1)N(CCCN(C)C)c1ccccc1S2` here?
A: inactive

Q: Which Potency does the source give for `COc1cccc(OC)c1OCCNCC1CSc2ccccc2O1` (stereo not drawn) here?
A: inactive

Q: With `N#C/C(=C\c1ccc(O)c(O)c1)C(=O)NCCCNC(=O)/C(C#N)=C/c1ccc(O)c(O)c1` as the molecule, how does the Potency read?
A: 7.94 µM (active)

Q: `O=[N+]([O-])c1ccc(-c2nc(-c3ccc(F)cc3)c(-c3ccncc3)[nH]2)cc1` was tested. Which Potency did it give?
A: inactive

Q: For `C/C(=C\CNc1ncnc2c1ncn2[C@@H]1O[C@H](CO)[C@@H](O)[C@H]1O)CO`, which Potency is on record?
A: inactive

Q: Which Potency does the source give for `CN1CCN(CCCN2c3ccccc3Sc3ccc(Cl)cc32)CC1` here?
A: inactive

Q: For `OCCN1CCN(CCCN2c3ccccc3Sc3ccc(Cl)cc32)CC1`, which Potency is on record?
A: inactive

Q: `Nc1nc(Cl)nc2c1ncn2[C@@H]1O[C@H](CO)[C@@H](O)[C@H]1O` was tested. Which Potency did it give?
A: inactive

Q: How did the Potency turn out when `Cc1ccc(S(=O)(=O)/C=C/C#N)cc1` was run?
A: inactive

Q: Which Potency does the source give for `CNCCc1cnc(CCC(c2ccccc2)c2ccccc2)[nH]1` here?
A: inactive

Q: `CC(CN1c2ccccc2Sc2ccccc21)N(C)C` (stereo not drawn) was tested. Which Potency did it give?
A: inactive

Q: `COc1cc(/C=C(\C#N)C(=O)Nc2nnc(C(F)(F)F)s2)ccc1OCc1ccc(C(F)(F)F)cc1C(F)(F)F` was tested. Which Potency did it give?
A: inactive

Q: For `N#C/C(=C\c1ccc(O)c(O)c1)C(=O)c1ccc(O)c(O)c1`, which Potency is on record?
A: inactive

Q: How did the Potency turn out when `O=C(N[C@@H](Cc1ccccc1)C(=O)CCl)OCc1ccccc1` was run?
A: inactive

Q: Which Potency does the source give for `CCN1CCC[C@H]1CNC(=O)c1cc(S(N)(=O)=O)ccc1OC` here?
A: inactive

Q: `COc1cc2c(NC3CCN(C(C)C)CC3)nc(N3CCC(F)(F)CC3)nc2cc1OCCCN1CCCCC1` was tested. Which Potency did it give?
A: inactive

Q: How did the Potency turn out when `Nc1nc2ccc(Cl)cc2c2nc(-c3ccco3)nn12` was run?
A: inactive

From PubChem BioAssay AID1347147 (National Center for Advancing Translational Sciences (NCATS), 2019)
